Rows were chosen to be rich in hits. Some 0.49% of all compounds tested hit in one or more screens of this group.
Tb PFK inh-1: qHTS Assay to Find Inhibitors of T. brucei phosphofructokinase | ATP-dependent 6-phosphofructokinase (Trypanosoma brucei brucei), O15648 | T. brucei PFK, ADP-Glo luminescence | Potency, µM (top dose mostly 57.5 µM), inactives show at the top dose activity, negative = inhibition, most hits filed as inhibitors | 330,000 tested, 0.17% active | AID 485367, 2010;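 note: potency is the fitted concentration of half-maximal effect; 0% = uninhibited 1x PFK enzyme wells and -100% = no-enzyme wells; nearly all actives have a fitted effect of over 60% in size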
Target sequence (O15648 whole entry, looked up): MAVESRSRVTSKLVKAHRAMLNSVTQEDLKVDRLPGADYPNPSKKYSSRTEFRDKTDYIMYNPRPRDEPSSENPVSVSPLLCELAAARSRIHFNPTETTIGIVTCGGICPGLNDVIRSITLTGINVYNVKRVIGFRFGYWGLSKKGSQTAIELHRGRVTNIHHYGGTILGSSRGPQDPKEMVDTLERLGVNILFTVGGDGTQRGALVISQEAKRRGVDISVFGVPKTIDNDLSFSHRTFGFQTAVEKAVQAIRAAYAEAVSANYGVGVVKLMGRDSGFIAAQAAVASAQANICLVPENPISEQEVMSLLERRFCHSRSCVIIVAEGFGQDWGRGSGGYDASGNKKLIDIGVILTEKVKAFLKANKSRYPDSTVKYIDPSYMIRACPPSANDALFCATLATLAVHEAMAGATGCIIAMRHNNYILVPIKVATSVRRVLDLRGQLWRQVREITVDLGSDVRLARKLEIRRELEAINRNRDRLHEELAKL
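In TEA buffer at pH 8.0 with 5 mM MgCl2, enzyme (1.25 nM) converted F6P (0.5 mM) and ATP (0.1 mM) for 45 min at room temperature. ADP product was read by luciferase luminescence.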
CCT chaperon mod: High-Throughput Screening for Modulators of Cytosolic Chaperonin Activity; purified chaperonin ATPase assay, HTRF ADP detection, 30 min; 360,000 tested, 0.3% active; activity change, % (concentration not given with the values), hits read low; in the data active = activity change below about -30%; note: % is set by controls: 0 for no effect and ±100 for the full control effect
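Enzyme 40 or 20 nM (batch-dependent) in Tris pH 7.4/KCl/MgCl2/DTT; cpd 76 uM single point; ATP 10 uM; 30 min 37 °C; Transcreener ADP HTRF detection, 30 min RT; ratio 665/615.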
ASM inhibitor: Inhibitors of Secretory Acid Sphingomyelinase (S-ASM): qHTS. placental ASM, HMU-PC fluorogenic substrate, 60 min. Sphingomyelin phosphodiesterase (Homo sapiens), P17405. 340,000 tested, 0.006% active. Potency, µM (highest dose often 57.5 µM), without a hit: top-dose activity change, negative = inhibition, hits mostly inhibitors; note: potency is the fitted concentration of half-maximal effect
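qHTS format. ASM enzyme prepared from human placenta hydrolyses the fluorogenic substrate HMU-PC0 (9 uM final) over 60 min at 37 °C after a 10 min compound preincubation.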
BCR signal inh: qHTS Assay to Find Inhibitors of Chronic Active B-Cell Receptor Signaling. ABC-DLBCL IkBa-CBG/CBR reporter, luminescence ratio, 4 h. Potency, µM (doses to about 46.1 µM), for inactives: at the highest dose activity change, negative = inhibition, actives largely listed as inhibitors. 340,000 tested, 0.05% active; active = well fitted inhibition curve with a large enough effect in the signal ratio, with a control signal flat, not every such curve was filed as active; inconclusive = small, poorly fitted or top-dose-only effect, or effect the other way, or a change in a side signal; the % refers to the signal ratio;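 note: potency is the fitted concentration of half-maximal effect; plate controls were basal doxycycline-induced cells for no effect and cells given 10 µM MG132 for full effect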
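Concentration-response series (up to 46 uM) were applied to TMD8 dual-reporter cells for 4 h at 37C with doxycycline. Green/red ratio, after filter-overlap correction, defined %Activity; red signal alone was normalised to basal cells and zero luminescence.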
TCR act: Activators of T cell receptors: qHTS campaign | primary human leukocytes, anti-CD3, IL-2 HTRF, 48 h | Potency, µM (highest dose often 9.22 µM), without a hit: top-dose activation of IL-2 secretion, hits mostly activators | 330,000 tested, under 10 active | AID 504894, 2011; note: % of control where 0% means no effect
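Activity was scored as IL-2 release from primary human leukocytes given only a TCR signal (a-CD3 beads) plus compound for 48 hr. Detection used a two-antibody HTRF format read at 665nm.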
Tb PFK KinaseGlo: Tb PFK orthogonal confirmatory assay using ATP depletion (Kinase-Glo Plus) as an alternative measure of Tb PFK activity: Hit Validation; Potency, µM (doses to about 57.5 µM), for the others: top-dose inhibition; shares compounds with Tb PFK inh-1; 1,100 tested, 47% active; Tb PFK enzyme, ATP depletion, Kinase-Glo Plus luminescence; calls by dose curve; note: potency is the fitted concentration of half-maximal effect; nearly all actives have a fitted effect of over 60% in size
Tb PFK inh-2: Inhibitors of T. brucei phosphofructokinase: Hit Validation; purified T. brucei PFK, ADP-Glo luminescence, 45 min; Potency, µM (doses to about 57.5 µM), for the others: at the top dose activity change, negative = inhibition, actives largely listed as inhibitors; shares compounds with Tb PFK inh-1; AID 504637, 2011; 1,100 tested, 41% active;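 note: potency is the fitted concentration of half-maximal effect; plate controls were full PFK enzyme control for no effect and no enzyme control for full effect; nearly all actives have a fitted effect of over 60% in size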
The depositor's hits bear a star; ? = inconclusive; . = not tested or not shown; [ ] = another dose, or the depositor's remark. Unless noted, calls come from the whole dose curve; as a rule, active = well fitted curve in the direction sought with a large enough effect; inconclusive = small, poorly fitted or top-dose-only effect, or another doubt; inactive = no such curve, though single readings can be large; an effect the other way counts as inactive or inconclusive.

SMILES	Tb PFK inh-1	CCT chaperon mod	ASM inhibitor	BCR signal inh	TCR act	Tb PFK KinaseGlo	Tb PFK inh-2
COc1ccc(C)cc1NC(=O)c1ccc2c(SCC(=O)O)c3c(nc2c1)CCCC3	?	-0.5	2.6%	3.8%	-0.5%	-29.5%	?
CC(C)N(CCC(=O)c1ccc2ccccc2c1)Cc1ccccc1	?	-1.5	-10.0%	?	2.8%	30.1µM*	?
COc1ccc(/C=C2\Oc3cc(OC(=O)N4CCOCC4)ccc3C2=O)c(OC)c1	0.2%	-0.3	142.1%	2.9%	-11.3%	.	.
CN1C(=O)C(C)(C2=CCCCC2)C(=O)NC1=S (stereo not drawn)	.	-1.6	2.5%	.	0.6%	.	.
COc1ccc2oc(=O)c(C(=O)OCc3ccccc3)cc2c1	-12.6%	-1.6	99.1%	?	3.3%	.	.
COCC(=O)Nc1nnc(CCc2ccccc2)s1	2.4%	-0.5	-0.9%	?	26.6%	.	.
CCC(c1nnnn1C1CCCCC1)N1CCC2(CC1)C(=O)NCN2c1ccccc1 (stereo not drawn)	.	-0.4	.	.	.	.	.
Clc1ccc(CSc2nnc([C@@H]3CCCN3)o2)cc1Cl	30.1µM*	-3.3	-0.3%	4.0%	-0.4%	12µM*	26.9µM*
O=C(Cc1ccccc1)N1CCN(Cc2ccc([N+](=O)[O-])cc2)CC1	-10.9%	-0.5	-1.1%	-0.1%	-3.2%[46.1 µM]	.	.
O=P(CN1CCN(c2ccccc2)CC1)(N1CCCCC1)N1CCCCC1	-0.1%	-4.1	8.4%	-1.5%	.	.	.
Cc1cc[n+](-c2[nH]c(=O)sc2/C=N/N=C(\[O-])c2ccncc2)cc1	19µM*	0.0	-2.1%	2.8%	-2.7%	?	-20.7%
S=P(NCCSCc1ccccc1)(N1CC1)N1CC1	.	-0.9	-10.5%	.	3.0%	.	.
Cc1cc(NC(=O)Cn2nc([N+](=O)[O-])c(Br)c2C)no1	26.9µM*	0.1	-2.2%	-1.6%	-23.9%	21.3µM*	?
COc1c(O)cc2c(c1OC)-c1ccc(SC)c(=O)cc1C(NC(C)=O)CC2 (stereo not drawn)	.	-3.4	-4.0%	.	4.3%	.	.
COc1ccc(C)cc1NC(=O)c1c(C)nn(Cc2ccccc2)c1Cl	-2.0%	-1.8	-4.5%	?	-6.4%[46.1 µM]	.	.
O=C1OC(Nc2ccc(F)c([N+](=O)[O-])c2)c2ccccc21 (stereo not drawn)	15.1µM*	-1.3	1.0%	0.7%	1.7%	21.3µM*	?
Cc1cc(C)c(NC(=S)NCC2CCN(C(C)c3ccccc3)C2)c(C)c1 (stereo not drawn)	?	0.9	2.3%	-1.0%	1.0%	7.57µM*	15.1µM*
O=S(=O)(Cc1cc(N2CCOCC2)nc(-c2ccccn2)n1)c1ccccc1	-1.0%	0.5	-1.2%	?	3.8%	.	.
CCN(CCNc1ccc([N+](=O)[O-])c2cccnc12)S(=O)(=O)c1ccc(Cl)cc1	-11.2%	-0.1	-18.3%	0.1%	-4.1%	.	.
O=C(Nc1ccc(F)c([N+](=O)[O-])c1)c1cccn(Cc2ccccc2)c1=O	.	.	.	-15.0%	.	.	.
CCCCn1nnnc1C(c1cccs1)N1CCC2(CC1)C(=O)NCN2c1ccccc1 (stereo not drawn)	.	-2.4	.	.	.	.	.
O=C(Nc1ccc(Cl)cc1)Nc1ccc(Cl)c(Cl)c1	-10.2%	-0.8	-12.8%	?	0.2%	.	.
